DT40 TDP1 no CPT: qHTS for Inhibitors of human tyrosyl-DNA phosphodiesterase 1 (TDP1): qHTS in cells in absence of CPT; DT40 Tdp1-/- hTDP1 cells, no CPT, ATP luminescence, 48 h; Potency, µM (highest dose often 46.2 µM), inactives show at the highest dose activity change, negative = growth inhibition, usual class: inhibitors; actives 15% (n = 420,000); further: nearly all actives have a fitted effect of over 55% in size
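Chicken DT40 Tdp1-/- cells stably complemented with human TDP1 were seeded at 400 cells/well with DMSO in place of 20 nM camptothecin. After compound pinning, cells grew at least 48 hr at 37 °C; viability read by CellTiter-Glo luminescence.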
GCN5L2 inh: qHTS Assay for Inhibitors of GCN5L2 | Histone acetyltransferase KAT2A (Homo sapiens), Q92830 | GCN5L2 HAT assay, ThioGlo1 CoA-SH fluorescence | Potency, µM (titrated, usually from 58.9 µM), for inactives: top-dose activity change, negative = inhibition, most hits filed as inhibitors | actives 0.21% (n = 390,000) | AID 504327, 2011
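qHTS, 1536-well. 20nM enzyme, pH 7.5 HEPES/EDTA/Tween-20 buffer; 15 min compound preinc., RT. Start: 75uM H3(1-25), 70uM AcCoA, 50uM ThioGlo1. Read Ex340/Em540 at t=0 (autofluorescence flag) and t=20 min.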
VDR inh: Inhibitors of the vitamin D receptor (VDR): qHTS; Vitamin D3 receptor (Homo sapiens), P11473; VDR-SRC2-3 peptide fluorescence polarization, 2 h; Potency, µM, without a hit: max response, negative = inhibition, actives largely listed as inhibitors; actives 0.93% (n = 400,000)
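FP read-out; VDR + SRC2-3 coactivator peptide; 23 nl compound by pintool; 2 h RT incubation; reagents held at 4 deg C, protected from light.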
PLK1 PBD inh: qHTS for Inhibitors of PLK1-PDB (polo-like kinase 1 - polo-box domain): Primary Screen; AID 720504, 2013; Plk1 PBD binding of FITC phosphopeptide, fluorescence polarization; Serine/threonine-protein kinase PLK1 (Homo sapiens), P53350; actives 2.8% (n = 360,000); Potency, µM, inactives show max response, negative = inhibition, hits mostly inhibitors; further: series mostly up to about 57 µM; nearly all actives have a fitted effect of over 65% in size
Target sequence (P53350 whole entry, looked up, the tested form may be a part): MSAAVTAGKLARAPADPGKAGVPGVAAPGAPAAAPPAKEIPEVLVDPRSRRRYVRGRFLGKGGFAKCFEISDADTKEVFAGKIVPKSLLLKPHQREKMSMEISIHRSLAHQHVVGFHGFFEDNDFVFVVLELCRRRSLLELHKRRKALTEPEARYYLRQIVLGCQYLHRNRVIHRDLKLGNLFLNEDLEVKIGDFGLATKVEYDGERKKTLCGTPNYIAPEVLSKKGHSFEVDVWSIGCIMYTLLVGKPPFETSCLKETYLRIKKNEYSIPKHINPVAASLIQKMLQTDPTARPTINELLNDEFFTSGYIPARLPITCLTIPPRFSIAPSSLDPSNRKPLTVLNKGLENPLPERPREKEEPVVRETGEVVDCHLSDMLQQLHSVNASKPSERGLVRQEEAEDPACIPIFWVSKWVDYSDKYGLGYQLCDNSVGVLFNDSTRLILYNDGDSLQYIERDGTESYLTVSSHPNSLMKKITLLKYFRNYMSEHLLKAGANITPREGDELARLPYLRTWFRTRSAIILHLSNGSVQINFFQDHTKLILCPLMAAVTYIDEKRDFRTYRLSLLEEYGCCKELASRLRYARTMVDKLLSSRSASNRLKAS
TDP1 block: qHTS Assay for Inhibitors of Tyrosyl-DNA Phosphodiesterase (TDP1); recombinant TDP1, AlphaScreen DNA substrate cleavage; actives 0.28% (n = 350,000); Tyrosyl-DNA phosphodiesterase 1 (Homo sapiens), Q9NUW8; Potency, µM (doses to about 130 µM), without a hit: at the highest dose activity change, negative = inhibition, hits mostly inhibitors; further: nearly all actives have a fitted effect of over 40% in size
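Tdp1 1 nM final; 15 min RT w/ cpd; substrate 15 nM, 5 min; beads 10 ug/ml, 10 min; AlphaScreen read. Neg ctrl: no enzyme.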
TDP1 cell CPT: qHTS for Inhibitors of human tyrosyl-DNA phosphodiesterase 1 (TDP1): qHTS in cells in presence of CPT; Potency, µM (highest dose often 46.2 µM), without a hit: at the top dose activity change, negative = growth inhibition, usual class: inhibitors; actives 12% (n = 420,000); chicken DT40 Tdp1-/-;hTDP1 cells + 20 nM CPT, ATP luminescence, 48 h; AID 686979, 2013; further: nearly all actives have a fitted effect of over 55% in size
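Cell growth measured by CellTiter-Glo luminescence after a minimum 48 h, 37 C compound exposure with 20 nM CPT in Tdp1-knockout DT40 cells stably expressing hTDP1, seeded 400/well; qHTS titration format.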
An asterisk follows results filed as active. In the library only some 18% were active in any assay of this set; here they are far more common. The call rests on the fitted dose curve; in most records, active means well fitted curve in the direction sought with a large enough effect; inconclusive means small, poorly fitted or top-dose-only effect, or another doubt; inactive means no such curve, though single readings can be large; an effect the other way counts as inactive or inconclusive. On the % scale 0 is the no-effect control and ±100 the full control effect; potency means the concentration at half of the fitted maximal effect.

For Cc1nc2c3cc(Cl)ccc3n(CCN3CCCCC3)c2s1 the results were DT40 TDP1 no CPT 23µM*, GCN5L2 inh 4%, VDR inh -2%, PLK1 PBD inh -3%, TDP1 block 6% and TDP1 cell CPT 21µM*.
CN(C)c1ccc(C(=C2C=CC(=[N+](C)C)C=C2)c2ccc(N(C)C)cc2)cc1 was read as DT40 TDP1 no CPT 0.52µM*, GCN5L2 inh -20%, VDR inh 40µM*, TDP1 block 20% and TDP1 cell CPT 0.23µM*.
`COc1ccc(OC(=O)c2nc(SCc3ccccc3F)ncc2Cl)cc1` gave DT40 TDP1 no CPT -22%, GCN5L2 inh -5%, VDR inh 2%, TDP1 block -5% and TDP1 cell CPT -9%.
CN1C(=O)C2C3c4ccccc4C(c4ccccc43)[C@@H]2C1=O (some centres undefined) was read as DT40 TDP1 no CPT inconclusive, GCN5L2 inh 3%, VDR inh -8%, PLK1 PBD inh 2% and TDP1 cell CPT inconclusive.
For O=C(O)c1c[nH]c2c([N+](=O)[O-])cccc2c1=O the results were DT40 TDP1 no CPT 9.2µM*, VDR inh -8%, PLK1 PBD inh -13% and TDP1 cell CPT inconclusive.
Screening Cc1c(F)cccc1NS(=O)(=O)c1ccc2c(c1)n(C)c(=O)c(=O)n2C returned DT40 TDP1 no CPT -26%, GCN5L2 inh -3%, VDR inh 4%, PLK1 PBD inh -1%, TDP1 block 4% and TDP1 cell CPT -8%.
Screening CC1=NN(c2ccccc2)C(=O)/C1=C\c1ccc(Br)s1 returned DT40 TDP1 no CPT inconclusive, GCN5L2 inh 0%, VDR inh -25%, PLK1 PBD inh 4.7µM*, TDP1 block 9% and TDP1 cell CPT inconclusive.
Cc1ccc(NC(=O)c2ccc(OC(F)(F)F)cc2)cc1S(=O)(=O)N(C)C was read as DT40 TDP1 no CPT 26µM*, GCN5L2 inh -16%, VDR inh 4%, PLK1 PBD inh -10%, TDP1 block -3% and TDP1 cell CPT inconclusive.
CCc1occc(=O)c1Oc1cc(NN2CCCCC2)c([N+](=O)[O-])cc1[N+](=O)[O-] was read as DT40 TDP1 no CPT inconclusive, GCN5L2 inh -5%, VDR inh 10%, PLK1 PBD inh -4% and TDP1 cell CPT -10%.
Cc1ccc(NC(=O)Cc2nnc(SCC(=O)NC3CCCC3)n2C)cc1C was read as DT40 TDP1 no CPT 23%, GCN5L2 inh 2%, VDR inh 1%, PLK1 PBD inh 1% and TDP1 cell CPT -3%.
CO[C@@H]1CN(C)C(=O)c2cc(NC(=O)Nc3ccc4c(c3)OCO4)ccc2OC[C@@H](C)N(C)C[C@H]1C was read as DT40 TDP1 no CPT 3%, PLK1 PBD inh -4% and TDP1 cell CPT 12%.
N=C1/C(=C\c2ccc(OC(=O)c3ccccc3)cc2)C(=O)N=C2SC(N3CCOCC3)=NN12 was read as DT40 TDP1 no CPT -3%, GCN5L2 inh inconclusive, VDR inh -5%, PLK1 PBD inh 24µM* and TDP1 cell CPT 1%.
For Cc1ccc(S(=O)(=O)Nc2ccc(C(N)=O)cc2)cc1[N+](=O)[O-] the results were DT40 TDP1 no CPT inconclusive, GCN5L2 inh inconclusive, VDR inh inconclusive, PLK1 PBD inh 15µM*, TDP1 block 3% and TDP1 cell CPT inconclusive.
`CCCCC(CC)CN=C(N)NC(N)=NCCCCCCN=C(N)NC(N)=NCC(CC)CCCC` (centres undefined) gave DT40 TDP1 no CPT 9.2µM*, GCN5L2 inh -21%, VDR inh 5%, PLK1 PBD inh inconclusive, TDP1 block 6% and TDP1 cell CPT 13µM*.

Assay outcomes from PubChem.
